Assays:
Conditions in all cases: concentration: 1 μM, replicates: in singlicate; n = 1
PKAC-beta = system: T1, PKAC-beta
T1 construct: gene PRKACB

PKMYT1 = system: PKMYT1
PKN1 = system: PKN1
PKN2 = system: PKN2
PLK1 = system: PLK1
PLK2 = system: PLK2
PLK3 = system: PLK3
PLK4 = system: PLK4
PRKCD = system: PRKCD
PRKCE = system: PRKCE
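Note: KINOMEscan kinase panel screen.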

Row | Compound | %Inh (PKAC-beta) [%] | %Inh (PKMYT1) [%] | %Inh (PKN1) [%] | %Inh (PKN2) [%] | %Inh (PLK1) [%] | %Inh (PLK2) [%] | %Inh (PLK3) [%] | %Inh (PLK4) [%] | %Inh (PRKCD) [%] | %Inh (PRKCE) [%]
1 | COc1ccc(Nc2nccc(N3CCC(NC(=O)C(C)c4ccc(Cl)cc4)C3)n2)cc1 (stereo not shown) [GSK1379735] | 4 | 0 | 29 | 0 | 0 | 0 | 0 | 0 | 0 | 5
2 | COC(=O)C(Cc1ccccc1)NC(=O)NC1CCN(c2ccnc(Nc3ccc(F)cc3)n2)C1 (stereo not shown) [GSK1379714] | 0 | 0 | 41 | 0 | 6 | 0 | 0 | 12 | 1 | 20
3 | COc1ccc(Nc2nccc(N3CCC(NC(=O)C(C)c4ccc(Cl)cc4)CC3)n2)cc1 (stereo not shown) [GSK1379812] | 8 | 9 | 0 | 6 | 20 | 0 | 0 | 13 | 0 | 1
4 | CS(=O)(=O)CCNCc1nc(-c2ccc3ncnc(Nc4ccc5c(cnn5Cc5ccccc5)c4)c3c2)cs1.Cl.Cl [GW569716] | 3 | 6 | 0 | 15 | 0 | 0 | 0 | 13 | 0 | 11
5 | COc1ccc(Nc2nccc(N3CCC(NC(=O)c4cc5ccccc5s4)C3)n2)cc1 (stereo not shown) [GSK1379738] | 0 | 3 | 23 | 0 | 11 | 0 | 0 | 3 | 0 | 17
6 | O=C1NC(=O)C(c2ccc(Cl)cc2)=C1Nc1cccc(Cl)c1 [SB-317651] | 94.7 | 0 | 15 | 0 | 4 | 0 | 30 | 0 | 12 | 3
7 | Nc1ncnc2occ(-c3ccc4c(c3)CCN4C(=O)Cc3cc(F)ccc3F)c12 [GSK2645446] | 8 | 0 | 7 | 0 | 0 | 0 | 0 | 5 | 0 | 0
8 | CNC(=O)c1ccc(C)c(-n2c(C)cc(OCc3ccc(F)cc3F)c(Br)c2=O)c1 | 74 | 0 | 0 | 19 | 0 | 0 | 0 | 0 | 7 | 35
9 | Cn1cnc2c(N)ncnc21 [SKF-97623] | 0 | 0 | 0 | 0 | 0 | 0 | 0 | 0 | 0 | 9
10 | O=C(Nc1n[nH]c2cc(-c3ccsc3)ccc12)C1CC1 [SB-732932] | 18 | 9 | 56 | 4 | 2 | 24 | 0 | 0 | 0 | 0
11 | COC(=O)c1cccc(NC(=O)NC2CCN(c3ccnc(Nc4ccc(F)cc4)n3)C2)c1 (stereo not shown) [GSK1379725] | 0 | 0 | 0 | 0 | 0 | 0 | 0 | 0 | 0 | 4
12 | CC(=O)c1c(C)c2cnc(Nc3ccc(N4CCNCC4)cn3)nc2n(C2CCCC2)c1=O | 6 | 23 | 0 | 15 | 0 | 0 | 0 | 6 | 18 | 55
13 | COc1ccc(CSc2nnc(-c3ccc4nccn4c3)o2)cc1C(F)(F)F | 26 | 28 | 3 | 33 | 0 | 42 | 16 | 11 | 20 | 21
14 | O=C1NC(=O)C(c2ccc(Cl)cc2)=C1Nc1ccc(O)cc1 [SB-340867] | 18 | 0 | 0 | 12 | 0 | 0 | 0 | 0 | 0 | 1
15 | COc1ccc2cc(-c3nc(-c4ccccc4C(C)C)[nH]c3-c3ccncc3)ccc2c1 [SB-660566] | 3 | 7 | 24 | 0 | 0 | 0 | 0 | 4 | 0 | 0
16 | Cc1ccc(NC(=O)Nc2ccc(Cl)c(C(F)(F)F)c2)cc1-c1ccc(C(=O)Nc2ccncc2)cc1 [GSK1398470] | 0 | 0 | 10 | 25 | 0 | 0 | 0 | 0 | 0 | 0

Reference: article PMC5540273 (PLoS ONE, 2017)
